Assay outcomes from PubChem.
HCMV inh = blocks human cytomegalovirus replication. HFF cells, HCMV-luciferase reporter, 72 h; stronger effect = lower value. activity change, negative = inhibition, % at 57.5 µM. hit rate 4.5% among 410,000. AID 1259415; in the data active = activity change below about -60%; inconclusive = no clear call, values can overlap the other calls; inactive = above about -39%
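Human foreskin fibroblasts infected with luciferase-reporter HCMV at MOI 1 PFU/cell, compounds at two doses. Luciferase measured 72 h post infection; normalized to buffer-only basal and Salinomycin (10uM) controls.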
Lassa entry inh = blocks Lassa virus binding to or entry into cells | AID 540256 | Lassa virus pseudotype entry inhibition, cell reporter | hit rate 1.2% among 300,000 | Potency, µM (top dose mostly 37.9 µM), most hits filed as inhibitors; calls by dose curve; tested in HEK293 cells; note: nearly all actives have a fitted effect of over 50% in size
FMDV inh = blocks foot and mouth disease virus; hit rate 1.2% among 410,000; AID 1159524; FMDV antiviral cell-based qHTS; Potency, µM (titrated, usually from 57.9 µM), usual class: inhibitors; calls by dose curve; tested in HEK293T cells; note: read-out not given here; nearly all actives have a fitted effect of over 45% in size
HCV inh = blocks hepatitis C virus. hit rate 3.4% among 340,000. Potency, µM (series often up to 41.8 µM), hits mostly inhibitors. AID 651820. Huh7.5.1 HCVcc-Cre infection, luciferase reporter, 44 h
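Reporter virus HCVcc-Cre (~0.5 moi) infects cells exposed to compound; seeding density 1,000 cells/well with 4 h settling beforehand. Luminescence, 15 sec read, taken 44 h post-infection following a 15 min RT substrate incubation.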
MARV entry inh = inhibitors of Marburg virus binding or cell entry | Marburg virus pseudotyped entry inhibition, cell reporter | Potency, µM (doses to about 37.8 µM), actives largely listed as inhibitors | hit rate 1.8% among 300,000; calls by dose curve; tested in HEK293 cells
FBPA Giardia inh = inhibitors of Giardia lamblia fructose-1,6-bisphosphate aldolase | hit rate 0.71% among 290,000 | purified Giardia FBPA | Potency, µM (highest dose often 59.6 µM), usual class: inhibitors | AID 2451; note: nearly all actives have a fitted effect of over 55% in size
Target sequence (A8B2U2 whole entry, looked up): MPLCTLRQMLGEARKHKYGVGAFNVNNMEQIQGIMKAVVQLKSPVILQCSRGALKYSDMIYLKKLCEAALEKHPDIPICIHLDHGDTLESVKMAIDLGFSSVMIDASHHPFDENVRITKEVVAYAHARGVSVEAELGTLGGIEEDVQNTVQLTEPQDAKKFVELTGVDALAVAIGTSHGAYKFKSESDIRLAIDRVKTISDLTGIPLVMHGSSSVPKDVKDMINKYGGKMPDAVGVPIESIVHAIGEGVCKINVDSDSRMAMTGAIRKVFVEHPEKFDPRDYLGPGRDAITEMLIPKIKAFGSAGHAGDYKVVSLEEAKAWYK
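Giardia FBPA (40 nM reagent) was preincubated 10 min at RT with compound (up to 57.5 uM final), then substrate plus GAPDH/TPI/NAD/arsenate coupling system with diaphorase/resazurin was added; resorufin fluorescence (525/598 nm) was read after 20 min.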
HCV confirm = confirmation of hepatitis C virus inhibitors | shares compounds with HCV inh | Potency, µM (highest dose often 41.8 µM), actives largely listed as inhibitors | HCVcc-Cre infectious virus cell assay, luciferase, inhibition | hit rate 78% among 640 | AID 720575; note: nearly all actives have a fitted effect of over 80% in size
HCV host tox = host cell cytotoxicity counter-screen for HCV inhibitors | shares compounds with HCV inh | HCV host cell line cytotoxicity counterscreen | Potency, µM (series often up to 41.8 µM), usual class: inhibitors | hit rate 22% among 640 | AID 720576;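 note: 44 h compound exposure; nearly all actives have a fitted effect of over 55% in size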
A number is an active result; - = inactive; ? = inconclusive; . = no result shown; [ ] = remark or other dose. Only some compounds are listed: those with a hit (about 8.3% of all), similar ones and a draw of the others. Unless noted, calls come from the whole dose curve; as a rule, active = well fitted curve in the direction sought with a large enough effect; inconclusive = small, poorly fitted or top-dose-only effect, or another doubt; inactive = no such curve, though single readings can be large; an effect the other way counts as inactive or inconclusive.

SMILES	HCMV inh	Lassa entry inh	FMDV inh	HCV inh	MARV entry inh	FBPA Giardia inh	HCV confirm	HCV host tox
Oc1c(N=Nc2ccccn2)ccc2ccccc12	-101	1.6µM	-	2.5µM	4µM	-	18µM	?
Cc1cccc(CNc2nc(-c3ccccc3CN(C)C)nc3ccccc23)c1	.	.	-	.	.	-	.	.
COC(=O)C1=C(C(=O)OC)[C@@H]2N(C)c3ccccc3[C@@]23CCC(=O)N(CC(C)C)C3=N1	.	.	.	.	-	.	.	.
CCOc1cc(-c2noc(-c3ccncc3)n2)cc(Br)c1OC	-	-	-	?	-	-	?	-
Cc1nn(C)c(Nc2ccc(Br)cc2)c1Br	-83	.	?	3.5µM	-	-	5µM	8.9µM
Cc1sc(NC(=O)Cc2ccc3c(c2)OCO3)nc1-c1ccc2c(c1)CCN2C(=O)c1ccc(F)cc1	-	?	?	1.3µM	?	-	7.9µM	-
Cc1cccc(N2CCc3c2nc2ccccc2c3N)c1	-	-	-	8.9µM	?	?	22µM	-
COc1cc2c(C(=O)N3CCN(c4ccc(C)cc4)C(C)C3)cn(CC(C)C)c(=O)c2cc1OC (centres undefined)	-	?	-	.	?	.	.	.
CCc1ccc2c(c1)C(=O)c1ccccc1C2=O	-	-	-	-	-	-	.	.
O=C1C[C@@H](O)[C@@H](O)[C@@H]2[C@H]3C(=O)N(c4ccc(F)cc4F)C(=O)[C@@H]3CC[C@H]12	.	.	.	.	.	-[12.9 µM]	.	.
CCOC(=O)c1sc(N)c(C(=O)OC)c1C	-	-	-	-	-	-	.	.
O=C(CCl)Nc1cc2[nH]c(=O)[nH]c2cc1Br	-105	?	?	6.3µM	?	-	16µM	?
C=Cc1ccc(Cn2c(C(=O)O)c(CNCc3ccccc3)c3ccc(OC)cc32)cc1	?	-	-	.	.	.	.	.
CC(=O)Nc1ccccc1-c1nc2ccccc2n(C(C)C(=O)Nc2ccccc2C(F)(F)F)c1=O (centres undefined)	-	-	-	.	-	.	.	.
COc1ccc(CN2CC(=O)N3[C@H]4c5ccc(OC)cc5OC[C@@H]4[C@H](c4ccccc4)[C@]3(C)C2=O)cc1	-	.	-	?	.	.	.	.
CCOC(=O)C1CCCN(S(=O)(=O)c2ccc(S(=O)(=O)N(CC)CC)cc2)C1 (centres undefined)	-70	.	?	0.89µM	.	-	0.7µM	1.8µM
CCOc1cc(CNC(C)(C)C)ccc1OCC(=O)Nc1cccc(C(F)(F)F)c1	-	-	-	?	?	-	3.1µM	-
Cc1cccc(CN2C(=O)N/C(=C/c3cc(C)n(-c4cc(C)ccn4)c3C)C2=O)c1	.	11µM	-	1.8µM	?	-	16µM	-
O=S(=O)(c1ccccc1)c1nnn2c1nc(NC1CCN(Cc3ccccc3)CC1)c1ccccc12	-	.	-	8.9µM	.	-	14µM	-
CCCc1ccc(OCc2ccc(C(=O)Nc3ccccc3C(=O)OC)o2)cc1	-	?	-	.	-	.	.	.
COc1ccc(OC)c(NC(=O)CN2C(=O)CC(C)Sc3ccccc32)c1 (centres undefined)	-	.	-	.	-	.	.	.
C=Cc1ccc(Cn2c(C(=O)O)c(CNCc3cccs3)c3ccc(C)cc32)cc1	-	?	-	.	.	.	.	.
COC(=O)c1c(NC(=O)C(C)(C)C)sc2c1C(C(=O)OC)CC2 (centres undefined)	-	-	-	?	-	.	.	.
NS(=O)(=O)c1ccc(CCNc2nc3c(-c4cccc(F)c4)nnn3c3ccccc23)cc1	-	?	-	1.4µM	-	-	7µM	-
COc1ccc(OC)c2nc(-c3ccc4c(c3)OCO4)ccc12	-	?	-	4.5µM	?	-	8.9µM	-
SMILES	HCMV inh	Lassa entry inh	FMDV inh	HCV inh	MARV entry inh	FBPA Giardia inh	HCV confirm	HCV host tox
Cc1ccc2[nH]cc(CCNC(=O)Nc3ccccc3)c2c1	-	?	?	-	-	-	.	.
COc1cc(CCC(O)CC(=O)CCc2ccccc2)ccc1O (centres undefined)	-	.	-	1.1µM	.	-	-	-
COc1ccc(OC)c(Nc2nc(C)nc3c2oc2ccccc23)c1	-	.	-	-	.	-	.	.
CCCCCn1c(=O)[nH]c2cc(C(=O)NCCCN3CCC(C)CC3)ccc2c1=O	-	-	-	4.5µM	?	-	16µM	-
CCOC(=O)c1cc2n(c1/N=C/N(C)C)-c1ccccc1C2=O	-	?	.	?	?	?	?	-
COc1ccc(-c2csc(NC(C)c3nc4cc(Cl)c(Cl)cc4n3CCCO)n2)cc1 (centres undefined)	-	.	-	8.9µM	.	.	13µM	-
CC(C)Oc1ccccc1/C=N/NC(=O)c1ccc(F)cc1	-	?	-	7.9µM	?	-	?	-
C[C@H]1COC(=O)O1	.	.	.	.	.	-	.	.
Cc1cccc2c1-c1sc(C(=O)NCCCN3CCC(C)CC3)cc1CO2	?	.	-	5µM	.	-	25µM	-
Cc1cc(NC(=S)N(CCN2CCCCC2)Cc2ccco2)ccc1Cl	?	?	-	8.9µM	?	-	25µM	-
CCS(=O)(=O)c1ccc(OC)c(N=Nc2ccc(O)c3ncccc23)c1	?	?	?	?	?	-	.	.
COc1ccc(-c2nc3ncccn3c2Nc2ccc3c(c2)OCCO3)cc1	-	.	-	-	-	-	.	.
O=C(Nc1ccc(/C=C/c2nc3ccccc3o2)cc1)c1c(F)cccc1F	-	?	-	5.6µM	?	-	4.4µM	-
COc1ccc2c(c1)sc(N)[n+]2Cc1cc(C)cc2cccnc12	?	?	-	8.9µM	?	-	16µM	?
CCc1c(C)nc2ncnn2c1NCCc1ccc(Cl)cc1	?	?	14µM	?	?	-	7µM	?
O=S(=O)(O)c1nc2ccccc2n1Cc1ccccc1	-	-	-	-	?	.	.	.
COCCCNC(=O)CC(c1cc(OC)c(OC)c(OC)c1)N1Cc2ccccc2C1=O (centres undefined)	-	-	-	.	.	.	.	.
CC(C)C[C@H](NC(=O)[C@H](CC(C)C)NC(=O)[C@H](Cc1ccccc1)NC(=O)[C@@H](N)CO)C(=O)N[C@@H](CCCN=C(N)N)C(=O)N[C@@H](CC(N)=O)C(=O)O	.	.	.	.	.	-	.	.
Nc1c(C(=O)N/N=C/c2ccc(Cl)cc2)cnn1-c1ccccc1	-	?	-	-	-	-	.	.
CCCc1ccc(C2C3=C(CC(C)(C)CC3=O)NC3=C2C(=O)c2ccccc23)cc1 (centres undefined)	?	?	-	2.2µM	?	-	11µM	?
COc1cc2c(cc1NC(=O)COC(=O)/C=C/c1ccc([N+](=O)[O-])cc1)oc1ccccc12	-	.	-	?	.	-	?	-
CC(C)(CNC(=O)c1cnn(-c2nccc(-c3cccs3)n2)c1C1CC1)N1CCOCC1	.	.	-	.	.	.	.	.
COc1ccc2oc(=O)c(-c3nnc(NCc4ccco4)s3)cc2c1	-	-	-	4.5µM	?	-	-	?
CC(C)=CCn1cnc2c1C(NOCc1ccccc1)=NCN2	.	.	.	.	?	-	.	.
